Reference: PubChem BioAssay (EPA / NIEHS)
The source made the active and inactive calls. How the source made its calls: active means hit-call score of the fitted dose curve at least 0.9, where 1 is the maximum; inactive means score below 0.9.

Columns and labels:
[1] = target: Transcription factor E2F1 (Homo sapiens) (UniProt Q01094); experiment: ATG_E2F_CIS: Attagene CIS-FACTORIAL HepG2 Assay for human E2F Transcription Factor 1 (AID 2282935); conditions: HepG2 Attagene cis-reporter, E2F reporter RNA transcripts; actives raise or lower the signal
Summary of the method: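 Transient MRTU transfection of HepG2; 24 h compound exposure; RNA → oligo(dT) RT → PCR → FAM label → HpaI cut → CE fluorescence. Gain/loss of signal fit against DMSO.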

[2] = ATG_E_Box_CIS: Attagene CIS-FACTORIAL HepG2 Assay for human Enhancer Box (E-box) (AID 2282936); conditions: HepG2 E-box cis-reporter transcription, actives raise or lower the signal
Summary of the method: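 Transiently transfected HepG2, endogenous TF-driven reporters, 24 h dosing. Readout: RT-PCR plus capillary electrophoresis of fluorescent reporter fragments. Gain or loss of signal fitted bidirectionally against DMSO baseline.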

[3] = ATG_M_61_CIS: Attagene CIS-FACTORIAL HepG2 Assay for M61 Transcription Factor (Internal Marker) (AID 2282937); conditions: HepG2 Attagene CIS-FACTORIAL M61 internal marker reporter; actives raise or lower the signal
Summary of the method: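 Readout: fluorescent reporter mRNA fragments resolved by capillary electrophoresis after RT-PCR. Transiently transfected human HepG2 cells carried MRTU constructs reporting endogenous TF activity; 24 h chemical exposure; gain or loss of signal fitted relative to DMSO.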

[4] = ATG_EGR_CIS: Attagene CIS-FACTORIAL HepG2 Assay for human Early Growth Response 1 (EGR1) (AID 2282938); conditions: HepG2 Attagene CIS-FACTORIAL EGR reporter mRNA; actives raise or lower the signal
Summary of the method: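 Read-out: fluorescent reporter-mRNA fragments resolved by capillary electrophoresis after RT-PCR, 24 h post-dose in transiently transfected HepG2. Endogenous transcription-factor activity reported via cis-element-regulated reporter units; gain or loss fitted relative to DMSO.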

[5] = ATG_M_19_CIS: Attagene CIS-FACTORIAL HepG2 Assay for M19 Transcription Factor (Internal Marker) (AID 2282939); conditions: HepG2 Attagene CIS-FACTORIAL M19 internal marker reporter; actives raise or lower the signal
Summary of the method: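 In this multiplexed cell assay, transiently transfected HepG2 reporter units report endogenous transcription-factor activity; after 24 hours of treatment, labelled reporter cDNA fragments are quantified by capillary electrophoresis and fitted bidirectionally against DMSO.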

[6] = ATG_ERE_CIS: Attagene CIS-FACTORIAL HepG2 Assay for Estrogen Response Element (ERE) (AID 2282940); conditions: HepG2 ERE cis-reporter, Attagene RNA transcript; actives raise or lower the signal
Summary of the method: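 Measuring endogenous transcription factor output, the assay doses transfected HepG2 cells for 24 hours and quantifies reporter transcripts by fluorescent RT-PCR and capillary electrophoresis, with DMSO as baseline.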

[7] = ATG_Ets_CIS: Attagene CIS-FACTORIAL HepG2 Assay for human Erythroblast Transformation Specific (ETS) (AID 2282941); conditions: HepG2 ETS cis-reporter transcription, actives raise or lower the signal
Summary of the method: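 Bidirectional fit versus DMSO of reporter mRNA signal, detected by RT-PCR and capillary electrophoresis in HepG2 cells transiently transfected with cis-element reporters and dosed 24 h.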

[8] = target: Hepatocyte nuclear factor 3-beta (Homo sapiens) (UniProt Q9Y261); experiment: ATG_FoxA2_CIS: Attagene CIS-FACTORIAL HepG2 Assay for human Forkhead box A2 (FOXA2) (AID 2282942); conditions: HepG2 cis-reporter transcription factor activity, 24 h; actives raise or lower the signal
Summary of the method: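 Readout: fluorescent reporter transcripts resolved by capillary electrophoresis after RT-PCR. Transiently transfected HepG2, 24 h compound exposure, endogenous TF activity at cis promoter elements. Gain or loss of signal fitted relative to DMSO.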

[9] = ATG_FoxO_CIS: Attagene CIS-FACTORIAL HepG2 Assay for human Forkhead box O (FoxO) (AID 2282943); conditions: HepG2 Attagene cis-reporter, FoxO element, mRNA; actives raise or lower the signal
Summary of the method: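 Read-out: fluorescence of 6-FAM-labelled reporter cDNA fragments resolved by capillary electrophoresis. Transiently transfected HepG2 cells were dosed for 24 h; activity fitted in both directions relative to DMSO controls.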

[10] = ATG_GATA_CIS: Attagene CIS-FACTORIAL HepG2 Assay for human GATA Binding Protein (AID 2282944); conditions: HepG2 GATA cis-element reporter, Attagene multiplex mRNA; actives raise or lower the signal
Summary of the method: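 Measures endogenous transcription factor-driven reporter mRNA in HepG2 cells transiently carrying cis-regulated constructs. 24 h dosing; RNA via oligo(dT) reverse transcription, PCR, HpaI digestion, capillary electrophoresis; fitted relative to DMSO.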

[11] = ATG_GLI_CIS: Attagene CIS-FACTORIAL HepG2 Assay for human Zinc Finger Protein GLI1 (AID 2282945); conditions: HepG2, Attagene cis-factorial reporter mRNA, GLI element; actives raise or lower the signal
Summary of the method: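 Transiently transfected HepG2 cells report endogenous transcription factor activity via cis-element-driven reporter units. After 24 h compound exposure, reporter mRNA was measured by RT-PCR with capillary electrophoresis; bidirectional fitting against DMSO baseline.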

[12] = ATG_GRE_CIS: Attagene CIS-FACTORIAL HepG2 Assay for human Glucocorticoid Response Elements (GRE) (AID 2282947); conditions: HepG2 GRE cis-reporter, Attagene multiplex mRNA; actives raise or lower the signal
Summary of the method: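 Read-out: fluorescent reporter-transcript fragments separated by capillary electrophoresis after RT-PCR. Transiently transfected HepG2 cells carrying cis-element-driven reporter units were dosed for 24 h; gain or loss of signal fitted against DMSO control.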

[13] = ATG_ISRE_CIS: Attagene CIS-FACTORIAL HepG2 Assay for human Interferon Regulatory Factor 1 (IRF1) binding to an Interferon-Stimulated Response Element (ISRE) (AID 2282948); conditions: HepG2 ISRE cis-reporter (Attagene), mRNA transcription readout; actives raise or lower the signal
Summary of the method: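 Uses HepG2 liver cells transfected with cis-regulated reporters and measures mRNA 24 h post-dosing through RT-PCR, primer-extension labelling and capillary electrophoresis, with DMSO as negative control.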

[14] = ATG_M_32_CIS: Attagene CIS-FACTORIAL HepG2 Assay for M32 Transcription Factor (Internal Marker) (AID 2282949); conditions: HepG2 Attagene cis-factorial M32 reporter, mRNA; actives raise or lower the signal;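 further: background control marker of the multiplexed CIS panel rather than a real target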
Summary of the method: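 Transient MRTU transfection of HepG2; 24 h compound treatment; TriZol RNA, oligo(dT) RT, reporter PCR, 6-FAM primer extension, HpaI cut, CE. Gain/loss of signal vs DMSO.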

[15] = ATG_M_06_CIS: Attagene CIS-FACTORIAL HepG2 Assay for M06 Transcription Factor (Internal Marker) (AID 2282950); conditions: HepG2 Attagene CIS-FACTORIAL M06 internal marker reporter; actives raise or lower the signal
Summary of the method: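 One of many multiplexed endpoints: HepG2 reporter mRNA after 24 h dosing, detected by RT-PCR and capillary electrophoresis fluorescence; gain or loss of signal analysed against DMSO.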

[16] = target: Hypoxia-inducible factor 1-alpha (Homo sapiens) (UniProt Q16665); experiment: ATG_HIF1a_CIS: Attagene CIS-FACTORIAL HepG2 Assay for human Hypoxia Inducible Factor 1 (HIF1A) (AID 2282951); conditions: HepG2 Attagene cis-factorial HIF1a reporter transcription; actives raise or lower the signal
Summary of the method: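 RT-PCR/capillary electrophoresis fluorescence readout of reporter transcripts from endogenous-TF-driven cis elements in transfected HepG2 cells, 24 h exposure; activity fitted in both directions against DMSO controls.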

[17] = target: Hepatocyte nuclear factor 6 (Homo sapiens) (UniProt Q9UBC0); experiment: ATG_HNF6_CIS: Attagene CIS-FACTORIAL HepG2 Assay for human Hepatocyte Nuclear Factor 6 (HNF6) (AID 2282952); conditions: HepG2 Attagene cis-factorial HNF6 reporter transcription; actives raise or lower the signal
Summary of the method: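 First, HepG2 cells were transfected with the multiplexed cis reporter library and dosed with chemical for 24 h. Next, RNA was reverse-transcribed, PCR-amplified and fluorescently labelled. Finally, HpaI-digested fragments were read by capillary electrophoresis.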

[18] = ATG_MRE_CIS: Attagene CIS-FACTORIAL HepG2 Assay for human Metal Responsive Element (MRE) (AID 2282954); conditions: HepG2 MRE cis-reporter transcription, Attagene multiplex; actives raise or lower the signal
Summary of the method: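 RT-PCR/capillary electrophoresis readout of reporter mRNA, 24 h post-dosing, in HepG2 cells transfected with multiplexed cis-regulated reporter constructs. Gain or loss of signal fitted bidirectionally against DMSO baseline.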

[19] = target: Heat shock factor protein 1 (Homo sapiens) (UniProt Q00613); experiment: ATG_HSE_CIS: Attagene CIS-FACTORIAL HepG2 Assay for human Heat Shock Transcription Factor 1 (HSE) (AID 2282953); conditions: HepG2 HSE cis-reporter, Attagene RNA transcription; actives raise or lower the signal
Summary of the method: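 Using HepG2 with transfected cis-driven reporter constructs, compound effects on endogenous factor activity are scored as reporter mRNA change at 24 h. Detection: RT-PCR, HpaI digestion, capillary electrophoresis; bidirectional fitting to DMSO.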

Measured: outcome

Sequence of Transcription factor E2F1 (Homo sapiens) (Q01094 whole entry, looked up): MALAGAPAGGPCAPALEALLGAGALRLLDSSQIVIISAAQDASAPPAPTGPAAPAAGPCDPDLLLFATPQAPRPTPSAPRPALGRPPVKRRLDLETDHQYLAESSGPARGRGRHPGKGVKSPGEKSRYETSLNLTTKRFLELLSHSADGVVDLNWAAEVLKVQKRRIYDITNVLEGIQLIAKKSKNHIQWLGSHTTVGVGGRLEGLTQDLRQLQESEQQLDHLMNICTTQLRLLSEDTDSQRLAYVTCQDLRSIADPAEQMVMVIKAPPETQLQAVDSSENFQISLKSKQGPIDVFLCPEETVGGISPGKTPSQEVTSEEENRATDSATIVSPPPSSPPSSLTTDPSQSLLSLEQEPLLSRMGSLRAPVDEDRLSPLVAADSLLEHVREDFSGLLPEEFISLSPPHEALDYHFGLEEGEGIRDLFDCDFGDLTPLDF
Sequence of Hepatocyte nuclear factor 6 (Homo sapiens) (Q9UBC0 whole entry, looked up, the tested form may be a part): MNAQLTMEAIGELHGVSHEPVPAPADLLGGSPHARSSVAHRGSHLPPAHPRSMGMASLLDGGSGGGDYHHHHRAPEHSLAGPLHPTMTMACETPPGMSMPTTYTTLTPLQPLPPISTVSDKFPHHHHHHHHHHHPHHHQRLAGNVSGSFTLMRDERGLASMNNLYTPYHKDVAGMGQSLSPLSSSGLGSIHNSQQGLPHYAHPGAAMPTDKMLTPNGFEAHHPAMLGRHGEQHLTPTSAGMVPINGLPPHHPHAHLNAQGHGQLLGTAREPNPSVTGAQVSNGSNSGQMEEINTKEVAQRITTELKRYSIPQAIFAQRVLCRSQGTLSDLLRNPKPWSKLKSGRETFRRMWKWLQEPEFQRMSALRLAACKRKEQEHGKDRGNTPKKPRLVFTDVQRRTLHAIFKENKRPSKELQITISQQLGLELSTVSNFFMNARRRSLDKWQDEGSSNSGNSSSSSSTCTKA
Sequence of Heat shock factor protein 1 (Homo sapiens) (Q00613 whole entry, looked up): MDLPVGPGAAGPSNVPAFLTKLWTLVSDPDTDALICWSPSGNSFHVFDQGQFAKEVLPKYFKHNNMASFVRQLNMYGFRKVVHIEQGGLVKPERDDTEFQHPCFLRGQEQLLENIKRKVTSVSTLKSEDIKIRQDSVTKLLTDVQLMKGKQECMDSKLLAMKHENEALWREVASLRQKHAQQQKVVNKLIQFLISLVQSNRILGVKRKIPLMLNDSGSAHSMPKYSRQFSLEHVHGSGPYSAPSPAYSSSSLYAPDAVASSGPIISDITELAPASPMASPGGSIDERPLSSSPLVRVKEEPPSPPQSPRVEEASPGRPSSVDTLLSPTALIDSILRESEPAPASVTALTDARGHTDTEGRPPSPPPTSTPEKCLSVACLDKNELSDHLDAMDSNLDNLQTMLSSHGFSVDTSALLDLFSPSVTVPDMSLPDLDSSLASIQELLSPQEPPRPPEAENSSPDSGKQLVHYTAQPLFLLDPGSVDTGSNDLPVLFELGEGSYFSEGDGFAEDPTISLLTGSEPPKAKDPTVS
Sequence of Hepatocyte nuclear factor 3-beta (Homo sapiens) (Q9Y261 whole entry, looked up): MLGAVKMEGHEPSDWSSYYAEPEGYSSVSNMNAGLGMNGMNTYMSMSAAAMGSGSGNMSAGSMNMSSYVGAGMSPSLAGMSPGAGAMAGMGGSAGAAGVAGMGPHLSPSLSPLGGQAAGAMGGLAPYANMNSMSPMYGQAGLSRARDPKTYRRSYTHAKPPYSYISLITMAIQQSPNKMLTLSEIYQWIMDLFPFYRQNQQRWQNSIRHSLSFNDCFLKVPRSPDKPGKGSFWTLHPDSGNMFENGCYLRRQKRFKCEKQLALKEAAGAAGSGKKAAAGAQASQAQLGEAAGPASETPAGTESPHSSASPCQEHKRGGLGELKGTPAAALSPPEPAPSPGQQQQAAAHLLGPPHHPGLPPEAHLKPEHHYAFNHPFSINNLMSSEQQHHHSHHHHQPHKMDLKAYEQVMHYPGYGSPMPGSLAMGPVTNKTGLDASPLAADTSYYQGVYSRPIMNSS
Sequence of Hypoxia-inducible factor 1-alpha (Homo sapiens) (Q16665 whole entry, looked up): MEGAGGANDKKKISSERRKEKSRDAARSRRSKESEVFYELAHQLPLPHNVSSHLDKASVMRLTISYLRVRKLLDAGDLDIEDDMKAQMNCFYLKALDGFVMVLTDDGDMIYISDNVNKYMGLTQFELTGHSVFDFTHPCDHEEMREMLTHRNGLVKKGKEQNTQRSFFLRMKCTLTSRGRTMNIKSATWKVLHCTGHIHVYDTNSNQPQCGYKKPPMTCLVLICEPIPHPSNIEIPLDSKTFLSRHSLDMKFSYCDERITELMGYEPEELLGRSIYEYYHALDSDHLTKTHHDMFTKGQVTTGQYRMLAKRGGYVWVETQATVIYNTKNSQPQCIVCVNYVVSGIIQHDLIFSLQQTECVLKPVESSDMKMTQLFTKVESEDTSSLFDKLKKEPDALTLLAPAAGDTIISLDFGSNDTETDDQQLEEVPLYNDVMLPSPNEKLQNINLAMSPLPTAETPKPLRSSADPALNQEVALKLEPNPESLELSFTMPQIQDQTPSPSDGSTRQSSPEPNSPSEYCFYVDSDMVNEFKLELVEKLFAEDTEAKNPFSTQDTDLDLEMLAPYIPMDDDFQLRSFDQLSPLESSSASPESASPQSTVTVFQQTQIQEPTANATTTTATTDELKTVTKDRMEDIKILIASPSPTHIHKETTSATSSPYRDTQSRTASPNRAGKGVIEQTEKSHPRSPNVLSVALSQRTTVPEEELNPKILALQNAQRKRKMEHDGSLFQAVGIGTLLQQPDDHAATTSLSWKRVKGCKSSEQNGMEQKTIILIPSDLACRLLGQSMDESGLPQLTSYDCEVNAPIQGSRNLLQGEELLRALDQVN

O=C(O)CC(C(=O)O)S(=O)(=O)O (stereo not given)
inactive: [1] | [2] | [3] | [4] | [5] | [6] | [7] | [8] | [9] | [10] | [11] | [12] | [13] | [14] | [15] | [16] | [17] | [18]

CCCCOC(=O)C(C)CC (stereo not given)
inactive: [1] | [2] | [3] | [4] | [5] | [6] | [7] | [8] | [9] | [10] | [11] | [12] | [13] | [15] | [16] | [17] | [19] | [18]

OCCCc1ccccc1
inactive: [1] | [2] | [3] | [4] | [5] | [6] | [7] | [8] | [9] | [10] | [11] | [13] | [14] | [15] | [16] | [17] | [19] | [18]

CC(=O)OCc1ccccc1
inactive: [1] | [2] | [3] | [4] | [5] | [6] | [7] | [8] | [9] | [10] | [11] | [12] | [13] | [14] | [15] | [16] | [17] | [18]

CC/C=C\CCOC(=O)c1ccccc1O
inactive: [1] | [2] | [3] | [4] | [5] | [6] | [7] | [8] | [9] | [10] | [11] | [13] | [14] | [15] | [16] | [17] | [19] | [18]

C=C(C)C(=O)OCCCCCCCCCCCC
inactive: [1] | [2] | [3] | [4] | [5] | [6] | [7] | [8] | [9] | [10] | [11] | [12] | [13] | [14] | [15] | [16] | [17] | [19] | [18]

CC(C)OC(=O)c1ccccc1
inactive: [1] | [2] | [3] | [4] | [5] | [6] | [7] | [8] | [9] | [10] | [11] | [12] | [13] | [14] | [15] | [16] | [17] | [18]

Cc1ccc(S(=O)(=O)N=C=O)cc1
inactive: [1] | [2] | [3] | [4] | [5] | [6] | [7] | [8] | [9] | [10] | [11] | [12] | [13] | [14] | [15] | [17] | [19] | [18]
